# Data published in PubChem BioAssay AID743100 (Vanderbilt Specialized Chemistry Center, 2013).
# Values without a mark were called inactive. The source made the active and inactive calls.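 How the source made its calls: active means calcium response above 60% of the acetylcholine maximum at human M5, as a positive modulator; inactive means the rest.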
# Target: Muscarinic acetylcholine receptor M5 (Homo sapiens) (UniProt P08912)
# Assay: potentiators of ACh response at human M5 – cell-based, single concentration, CHO-K1 hM5, calcium flux (AID 743100)
# Conditions: CHO-K1 hM5, Fluo-4 calcium flux, ACh EC20, active compounds read high; at 10 µM unless noted
# Chain of Muscarinic acetylcholine receptor M5 (Homo sapiens) (P08912 whole entry, looked up): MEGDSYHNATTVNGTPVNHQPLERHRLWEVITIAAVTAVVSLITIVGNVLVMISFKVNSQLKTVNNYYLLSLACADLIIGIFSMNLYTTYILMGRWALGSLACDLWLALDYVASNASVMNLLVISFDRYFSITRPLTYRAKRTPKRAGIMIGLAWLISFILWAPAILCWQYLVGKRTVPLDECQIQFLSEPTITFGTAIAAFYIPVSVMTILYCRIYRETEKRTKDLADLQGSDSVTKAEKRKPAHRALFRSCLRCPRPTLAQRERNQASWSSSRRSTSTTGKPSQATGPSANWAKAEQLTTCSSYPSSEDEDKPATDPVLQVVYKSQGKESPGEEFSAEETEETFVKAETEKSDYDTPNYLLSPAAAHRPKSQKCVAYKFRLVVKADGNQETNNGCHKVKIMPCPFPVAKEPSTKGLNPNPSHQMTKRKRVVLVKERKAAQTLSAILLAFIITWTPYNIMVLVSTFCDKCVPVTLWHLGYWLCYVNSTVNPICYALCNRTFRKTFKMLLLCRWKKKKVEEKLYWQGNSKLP
row,SMILES,% ACh max response
1,CCN(Cc1ccccc1C(F)(F)F)C(=O)C1(F)CCN(S(=O)(=O)c2ccc3[nH]ncc3c2)CC1,75.9% (active)
2,CCN(Cc1ccccc1)C(=O)C1CCN(S(=O)(=O)Cc2cccc(C(F)(F)F)c2)CC1,25.5% [at 30 µM]
3,CCN([C@H](C)c1ccccc1)S(=O)(=O)C1CCN(C(=O)c2ccc3[nH]ncc3c2)CC1,26.9%
4,CCN(Cc1ccccc1)C(=O)C1CCN(S(=O)(=O)c2ccc(F)cc2)CC1,56.2% [at 30 µM]
5,CCN(Cc1ccccc1)C(=O)C1CCN(S(=O)(=O)c2ccc3nn(C)cc3c2)CC1,51.4%
6,CCN(Cc1ccccc1)C(=O)C1CCN(S(=O)(=O)CC(C)(C)C)CC1,17% [at 30 µM]
7,CCN(Cc1ccc(F)cc1)C(=O)C1CCN(S(=O)(=O)c2ccc3cn[nH]c3c2)CC1,52.1%
8,CCN(Cc1ccccc1)C(=O)C1CCN(S(=O)(=O)c2ccc(OC)nc2)CC1,62.5% [at 30 µM] (active)
9,CCN(Cc1ccccn1)C(=O)C1CCN(S(=O)(=O)c2ccc3cn[nH]c3c2)CC1,35.1%
10,CCN(Cc1ccccc1)C(=O)C1CCN(S(=O)(=O)c2ccc(Cl)nc2)CC1,50.1% [at 30 µM]
11,CCN(Cc1ccccc1C(F)(F)F)C(=O)C1CCN(S(=O)(=O)c2ccc3[nH]ncc3c2)CC1,90.2% (active)
12,CCN(Cc1ccccc1)C(=O)C1CCN(S(=O)(=O)c2cccc3nsnc23)CC1,40.8% [at 30 µM]
13,[2H]C([2H])(C)N(C(=O)C1CCN(S(=O)(=O)c2ccc3cn[nH]c3c2)CC1)[C@H](C)c1ccccc1,94.6% (active)
14,CCN(C(=O)C1CCN(S(=O)(=O)N(C)C)CC1)[C@H](C)c1ccccc1,29.1%
15,CCN(CC1CCN(S(=O)(=O)c2ccc3c(c2)OCCO3)CC1)C(=O)c1ccccc1,11.3%
16,CCN(Cc1ccc(C#N)cc1)C(=O)C1CCN(S(=O)(=O)c2ccc3cn[nH]c3c2)CC1,8.37%

row,SMILES,% ACh max response
1,CCN(Cc1ccccc1OC)C(=O)C1CCN(S(=O)(=O)c2ccc3cn[nH]c3c2)CC1,84.5% (active)
2,CC1c2ccccc2CCN1C(=O)C1CCN(S(=O)(=O)c2ccc3occc3c2)CC1 (configuration not stated),28.5%
3,CCN(Cc1ccccc1Cl)C(=O)C1CCN(S(=O)(=O)c2ccc3cn[nH]c3c2)CC1,90.7% (active)
4,CCN(Cc1ccccc1)C(=O)C1CCN(S(=O)(=O)C(C)C)CC1,20.8% [at 30 µM]
5,CCN(Cc1ccccc1)C(=O)C1CCN(S(=O)(=O)c2cccc(OC)c2)CC1,72.2% [at 30 µM] (active)
6,CCN(Cc1ccccc1)C(=O)C1CCN(S(=O)(=O)c2ccc(C(F)(F)F)nc2)CC1,56.9% [at 30 µM]
7,CCN(Cc1ccccc1OC(F)(F)F)C(=O)C1CCN(S(=O)(=O)c2ccc3cn[nH]c3c2)CC1,73.2% (active)
8,CCc1ccc(S(=O)(=O)N2CCC(C(=O)N(CC)Cc3ccccc3)CC2)cc1,64.3% [at 30 µM] (active)
9,CCN(Cc1ccccc1)C(=O)C1CCN(S(=O)(=O)c2cccc(C)c2)CC1,63.8% [at 30 µM] (active)
10,CCN(Cc1ccccc1C(F)(F)F)C(=O)C1CCN(S(=O)(=O)c2ccc(-n3cccn3)cc2)CC1,81.9% (active)
11,CCN(Cc1ccccc1)C(=O)C1CCN(S(=O)(=O)c2ccc3nsnc3c2)CC1,77.9% [at 30 µM] (active)
12,CCN(Cc1ccccc1)C(=O)C1CCN(S(=O)(=O)c2cccc(C#N)c2)CC1,61% [at 30 µM] (active)
13,CCN(CC1CCN(S(=O)(=O)c2ccc(OC(F)(F)F)cc2)CC1)C(=O)c1ccccc1,10.5%
14,CCCc1ccc(S(=O)(=O)N2CCC(C(=O)N(CC)Cc3ccccc3)CC2)cc1,62.9% [at 30 µM] (active)
15,CCN(Cc1ccccc1)C(=O)C1CCN(S(=O)(=O)c2cccc(Cl)c2)CC1,65.3% [at 30 µM] (active)
16,CCN(Cc1cccc(C#N)c1)C(=O)C1CCN(S(=O)(=O)c2ccc3cn[nH]c3c2)CC1,46.2%
